Test results published in paper PMC9574860, “Chemical Toolkit for PARK7: Potent, Selective, and High-Throughput” (Journal of Medicinal Chemistry, 2022).
The whole screen tested about 7,900 compounds, of which about 400 (5.1%) showed an effect of 50% or more. Only a selection was taken, and strong results are over-represented in it overall.

These compounds were tested against Parkinson's disease protein 7 (PARK7/DJ1) (human, UniProt Q99497) (assay: primary screen, percent inhibition; read as competition with a fluorescent probe by fluorescence polarization; higher = more effect of the substance). Conditions: 100 µM.
Parkinson's disease protein 7 (PARK7/DJ1), sequence (Q99497 whole entry, looked up, the tested form may be a part): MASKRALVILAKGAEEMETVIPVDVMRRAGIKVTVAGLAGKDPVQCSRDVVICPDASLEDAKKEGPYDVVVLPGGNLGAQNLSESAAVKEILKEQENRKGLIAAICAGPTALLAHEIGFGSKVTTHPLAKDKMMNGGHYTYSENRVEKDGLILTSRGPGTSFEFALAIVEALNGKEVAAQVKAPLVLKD
Summary of the method: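 Fluorescence-polarization probe displacement (JYQ-107, 20 nM final, 2 h) after 2 h preincubation of PARK7 (0.2 μM final) with each fragment at 100 μM final. Read-out ex/em 480/520 nm; remaining activity derived from FP signal loss relative to reference controls.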

Row | SMILES | Inhibition % [%]
1 | CC1(C)OC1c1ccccc1 (stereo not shown) | 13.4
2 | COc1ccc(CN(C)C(=O)CCl)cc1F | 58.3
3 | O=S(=O)(F)c1ccc(S(=O)(=O)Nc2cccc(F)n2)cc1 | 54.7
4 | CCCC(=O)Nc1ccc(C(=O)CCl)cc1 | 5.21
5 | O=C(CCl)c1ccc(NC(=O)c2ccco2)cc1 | 90.6
6 | O=C(O)Cn1nc(-c2ccc(F)cc2)oc1=O | 12.4
7 | O=S(=O)(C=Cc1ccccc1)Nc1ccc(F)c(F)c1 | 1.18
8 | COc1cc(OC)c(C(=O)CCl)c(OC)c1 | 5.2
9 | CCc1nc(C(C#N)=Cc2cnn(C)c2)sc1C | 2.61
10 | O=C(CCl)N1CCN(C(=O)CCl)CC1 | 36.5
11 | C=CC(=O)Nc1ccc(Br)cc1 | 6.59
12 | CC1(C(=O)Nc2cccc(S(=O)(=O)F)c2)CCOCC1 | 83.4
13 | Nc1ccc(NC(=O)Oc2ccccc2)cc1 | 11.2
14 | COc1ccc(NC(=O)CCl)c([N+](=O)[O-])c1 | 10.4
15 | Cc1cscc1NS(=O)(=O)c1cccc(S(=O)(=O)F)c1 | 98.1
16 | Cc1cc(NS(=O)(=O)c2ccc(S(=O)(=O)F)cc2)c[nH]c1=O | 92.6
17 | Cc1cccc(NC(=O)CCl)c1 | 8.99
18 | CN(C)C(=O)c1ccc(CNC(=O)CCl)cc1 | 2.36
19 | CCn1cc(NS(=O)(=O)C=Cc2ccccc2)cn1 | 81.4
20 | CC(C)(C(=O)CCl)N1C(=O)c2ccccc2C1=O | 5.76
21 | C=CC(=O)NCC1COC(=O)N1 (stereo not shown) | 13.5
22 | O=C(CCl)N1CCNCC1.O=C(O)C(F)(F)F | 7.16
23 | CC1(C)CCC(OS(C)(=O)=O)CC1 | 16.9
24 | O=C(CCl)Nc1ccc(OC(F)F)c(Cl)c1 | 45.8
25 | Sc1nncc2ccccc12 | 8.48
26 | N#Cc1nc(-c2ccc(Cl)cc2Cl)oc1N | -2.51
27 | N#CC(=Cc1ccc(O)c(O)c1)c1ccccn1 | 3.18

Row | SMILES | Inhibition % [%]
28 | NS(=O)(=O)c1cccc(NC(=O)CCl)c1 | 14.7
29 | O=C(CCl)NCc1cccc(Oc2ccccc2)c1 | 22.5
30 | CC1(C(=O)Nc2cccc(S(=O)(=O)F)c2)CCCC1 | 97.7
31 | O=C(CCl)Nc1ccc(Cl)cc1F | 49.7
32 | O=C(Nc1ccccc1)NC1CN(c2ccccc2)C1=O (stereo not shown) | 5.74
33 | O=C(CCl)c1ccccc1 | 56.6
34 | CC(C)Cc1ccc(C(C)NC(=O)CCl)cc1 (stereo not shown) | 9.76
35 | CCOC(=O)c1ccccc1NC(=O)CCl | 7.46
36 | O=C(O)c1cccc(CS)c1 | 30.4
37 | CC(NC(=O)Cn1cnc(C#N)n1)c1ccc(F)cc1 (stereo not shown) | 4.98
38 | Cn1c(=O)[nH]c2ccc(B3OC(C)(C)C(C)(C)O3)cc21 | 0.0918
39 | C=CC(=O)N1CC(Cc2cccs2)C1 | 12.5
40 | N#Cc1ncccc1S(N)(=O)=O | 6.94
41 | O=C(NCCC(=O)N1CCCCC1)c1cc(S(=O)(=O)F)c[nH]1 | 5.43
42 | CC1(C)OB(c2ccc3ccoc3c2)OC1(C)C | 9.89
43 | CC(c1ccc(F)c(F)c1)N(C)C(=O)CCl (stereo not shown) | 92.5
44 | COC1CS(=O)(=O)CC1Cl (stereo not shown) | 8.34
45 | Cn1c(S)nc2ccccc2c1=O | 3.7
46 | O=c1[nH]c(-c2ccc(S(=O)(=O)F)cc2)nc2sc3c(c12)CCC3 | 15.9
47 | O=C1CC2(CCCC2)N1 | 4.3
48 | Cc1nc(C#N)[nH]c1C | 3.54
49 | CN1CCN(C(=O)CCl)CC1.Cl | 1.98
50 | C=CC(=O)NC1CCCc2c1cnn2CC (stereo not shown) | 8.99
51 | CN1CCCC(CCl)C1.Cl (stereo not shown) | 4.37
52 | CC(C)Cc1nc(C#N)c(NCc2ccncc2)o1 | 6.94
53 | CC(C)(C)C(=O)NNS(=O)(=O)c1cccc(S(=O)(=O)F)c1 | 97.2
54 | N#CCCN(C(=O)CCl)c1cccc(Cl)c1 | 29.3

Row | SMILES | Inhibition % [%]
55 | C=CC(=O)NC1CC2(COC(C)C2)C1 (stereo not shown) | 8.04
56 | Cc1ccoc1C(=O)Nc1cccc(S(=O)(=O)F)c1 | 7.02
57 | Cc1nc2ccccc2nc1S | 2.7
58 | COc1nc(C)ccc1C(=O)Nc1cccc(S(=O)(=O)F)c1 | 11.7
59 | CC(C(=O)NC1CC1c1ccccc1)N1C(=O)CCC1=O (stereo not shown) | 14.1
60 | CN(CCOc1ccccc1F)C(=O)CCl | 94.1
61 | CC1(c2ccc(S(=O)(=O)F)cc2)OCCO1 | 6.74
62 | N#Cc1cn(CCS)c(=O)[nH]c1=O | 75.1
63 | Cc1ncsc1C=C(C#N)C(=O)NCCc1ccccc1 | 6.72
64 | O=S(=O)(F)c1nc2ccccc2s1 | 12.9
65 | CN(Cc1ccccc1)C(=O)C=CC(=O)O | 23.5
66 | C=CC(=O)NC1COC(C2CC2)C1 (stereo not shown) | 4.28
67 | O=S(=O)(F)c1cccc(Br)c1 | 16.4
68 | Cc1nc(C#N)c(NC(=O)CSCC2CCCCO2)o1 (stereo not shown) | 12.5
69 | CN(CCc1ccccc1)c1nccnc1C#N | 3.72
70 | C=CC(=O)NCc1cc2ccccc2s1 | 13.3
71 | CSc1ccc(C(=O)CCl)cc1 | 89.6
72 | CC(=O)NCc1ccc(S(=O)(=O)F)cc1 | 32.8
73 | CC(c1ccccc1)N(C)C(=O)CCl (stereo not shown) | 98.5
74 | C=CC(=O)NCc1cc2n(n1)CCC2 | 10.7
75 | CN(Cc1nc2ccccc2[nH]1)S(=O)(=O)C1=CCCCC1 | 8.82
76 | Sc1nc2ccccc2nc1S | 8.25
77 | O=C(CCl)c1ccc2c(c1)COC2 | 72.7
78 | CC=C(C#N)c1ccc2c(c1)OCO2 | 12.1
79 | O=C(O)c1ccc(C2OCCO2)cc1 | 7.82
